# Shown are actives, neighbours in structure and some others; about 1.9% of the full set was active somewhere.
# IEC-6 cytotox = kills IEC-6 intestinal cells in KLF5 counter-screen; IEC-6 cytotoxicity, luminescence viability; inhibition, % at 5 µM; 290,000 tested, 0.78% active; AID 1825; in the data active means inhibition above about 22%;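 further: 0% = plate median of test compound wells and 100% = cytotoxic reference compound wells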
# Ba/F3 V617F tox = lowers viability of Ba/F3 cells expressing EpoR and JAK2V617F; inhibition, % at 5.6 µM; AID 1446; ATP luminescence; 220,000 tested, 1.1% active;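 active means inhibition above the campaign mean plus 3 SD over all tested compounds, cut at about 24% in these data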;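 further: cytokine-independent growth of Ba/F3 cells driven by EpoR plus mutant JAK2; 0% = DMSO-treated cells and 100% = JAK inhibitor I control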
# KLF5 inh = inhibitors of KLF5 expression; DLD-1 KLF5 promoter-luciferase reporter, luminescence; inhibition, % at 5 µM; 290,000 tested, 0.23% active;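 active means inhibition above a per-plate limit of that plate's mean compound inhibition plus 3 SD, cut at about 60% in these data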;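 further: 0% = DMSO wells and 100% = LY294002 at 200 µM; higher means less KLF5 promoter-driven luciferase light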
# APP 5UTR inh = APP translation inhibition | 190,000 tested, 0.82% active | SH-SY5Y APP 5'UTR-luciferase reporter, luminescence | inhibition, % at 2 µM;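 active means inhibition above a set limit, derived from the sample mean plus 3 SD, cut at about 45% in these data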
# BaF3 tox = parental Ba/F3 viability inhibition as JAK2V617F counter-screen | 220,000 tested, 1.1% active | CellTiter-Glo ATP luminescence | AID 1486 | inhibition, % at 5.6 µM;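 active means inhibition above a per-campaign cutoff, the mean inhibition of all tested compounds plus 3 SD, cut at about 27% in these data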;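 further: 0% = DMSO wells and 100% = JAK Inhibitor I control wells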
# * = called active by the depositor; · = no result given.
SMILES,IEC-6 cytotox,Ba/F3 V617F tox,KLF5 inh,APP 5UTR inh,BaF3 tox
Cc1ccc(-c2cc(C(F)F)n3ncc(C(=O)N4CCc5ccccc54)c3n2)cc1,5,3,-19,87*,1
CCOc1ccc(-n2c(-c3ccccc3)c[n+]3c2CCC3)cc1,20,79*,-13,22,68*
CS(=O)(=O)N(CC(=O)N1CCc2ccccc2C1)c1ccc2c(c1)OCO2,6,1,3,-15,93*
Oc1ccc(-c2csc(-c3cccnc3)n2)cc1O,16,41*,-110,·,37*
COc1ccc(NC(=O)CCS(=O)(=O)c2ccccc2Cl)cc1S(=O)(=O)Nc1ccc(Cl)cc1,10,16,-6,-4,69*
COc1ccc(-c2c[n+](CC(=O)c3ccccc3)c3n2CCCCC3)cc1,-2,48*,-27,·,60*
COc1cccc(CC(=O)NCCCSc2ccccc2)c1,3,·,-1,·,·
COc1cc2c(cc1OC)C(c1cccs1)N(C(=O)C(C)C)CC2 (centres undefined),-1,-2,-1,-15,6
CCN(CC)C(=S)Nc1ccc(Cl)c(Cl)c1,3,18,-14,16,32*
O=c1c2ccc(Cl)cc2nc(-c2cccc(C(F)(F)F)c2)n1O,-6,60*,40,-5,56*
Cn1c(SCc2ccccc2Cl)nc2c1c(=O)[nH]c(=O)n2C,-2,·,-40,·,·
CC(C)C(C(=O)Nc1ccc(N2CCOCC2)cc1)N1C(=O)c2ccccc2C1=O (centres undefined),5,-2,-13,6,60*
CC(=O)c1sc(Nc2nc(C)cc(C)n2)nc1C,4,-2,-13,83*,2
Cc1ccc2[nH]cc(CCNS(=O)(=O)c3ccc(F)cc3)c2c1,1,·,-48,·,·
CCCCCC(=O)NC(=S)Nc1ccccc1C(=O)OC,0,-1,-37,72*,5
CC[n+]1ccc(C)c2cc(SC(F)(F)F)ccc21,-2,13,-13,-28,35*
Cn1/c(=N/N=C/c2ccc([N+](=O)[O-])cc2)sc2ccccc21,-4,-4,-59,15,-1
Cc1ccccc1NC(=O)CN1CCC(C(=O)c2ccc3c(c2)OCCO3)CC1,5,·,-2,·,·
CCC(=O)N1CCc2cc(S(=O)(=O)CCC(=O)Nc3ccc(CC)cc3)ccc21,-2,-1,-46,-6,93*
Cc1cc(C)cc(-c2nnc(SCC(=O)c3ccc4c(c3)OCCO4)o2)c1,-5,0,-15,15,-2
CCN1CCN(CCCN(Cc2ccco2)C(=S)Nc2cc(Cl)ccc2C)CC1,3,63*,-26,-6,69*
CCOc1ccc(-n2c(C)cc(/C=N/N(C)C)c2C)cc1,2,10,-5,-18,37*
NC(=O)C(CC(=O)O)NC(=O)[C@@H]1CCCCNc2c(I)cc([N+](=O)[O-])cc2C(=O)N[C@@H](CO)C(=O)NCC(=O)N1 (some centres undefined),1,0,-13,-18,2
CCOc1ccc(N(CC(=O)Nc2ccccc2C)S(=O)(=O)c2c(C)noc2C)cc1,63*,78*,28,66*,54*
C/C(N)=C(/C#N)C(=O)COC(=O)CCSc1ccccc1Cl,1,-3,-13,81*,2
SMILES,IEC-6 cytotox,Ba/F3 V617F tox,KLF5 inh,APP 5UTR inh,BaF3 tox
CCc1nnc(NC(=O)c2ccncc2)s1,5,3,-12,8,5
COc1ccc(-n2ncc(Cl)c(Cl)c2=O)cc1,61*,9,-10,92*,-9
CCc1ccc(S(=O)(=O)NCc2csc(-c3cccnc3)n2)s1,8,-2,-4,4,-2
O=C(Cc1ccccc1)NCC(=O)N1CCCC1,2,·,-9,·,·
O=C(COC(=O)C1CC(=O)N(Cc2ccccc2)C1)Nc1ccc2c(c1)OCO2 (centres undefined),3,-4,-31,53*,-1
Cc1cccc2c1cnn2C(=O)CCC(=O)NCC(C)c1ccccc1 (centres undefined),-3,·,-5,·,·
Cc1cccc(NC(=O)Cn2c([N+](=O)[O-])cnc2C)c1C,-3,-2,-28,-11,1
Cn1c(SCCOc2ccccc2Cl)nnc1-c1cccs1,0,35*,-49,-38,37*
CS(=O)c1nc(-c2ccc(Br)cc2)cc(-c2ccccc2)c1C#N (centres undefined),3,5,-6,94*,-4
O=C1C=CC(=O)N1c1ccc(OC(F)F)cc1,-2,-1,2,56*,0
CCOC(=O)/C=C1\SCC(=O)N1CC(=O)Nc1ccc(OC)c(OC)c1,-3,0,7,2,5
Oc1ccc(C(=S)N2CCN(c3cccc(Cl)c3)CC2)cc1,6,4,-12,1,4
C/C(=N\NC(=O)CN(c1ccccc1)S(C)(=O)=O)c1ccccc1O,4,0,12,0,6
C/C(=N\NC(=O)c1ccc(C)cc1C)c1ccc2c(c1)Nc1ccccc1S2,7,-4,-26,-4,-1
Cc1cc(=O)[nH]c(N/N=C/c2cccc(Br)c2)n1,2,·,-41,·,·
CCCNC(=S)N1CCC(C(=O)c2ccc(OC)cc2)CC1,-4,-1,-12,60*,8
CC(=O)c1c(C)[nH]c(C(=O)COc2cc(C)ccc2C(C)C)c1C,17,45*,-11,4,40*
Cc1ccc(C)c(OCC(O)CN2CCC(CN3C(=O)c4cccc5cccc(c45)C3=O)CC2)c1 (centres undefined),-5,-2,9,69*,6
Cc1cc(N/N=C/c2ccc(O)cc2O)nc(-c2ccccc2O)n1,1,6,35,56*,-2
COc1ccc(-c2cc(C(=O)N3CCCC3)c3ccccc3n2)cc1,7,·,-45,·,·
O=C(Cn1nc(-c2ccco2)ccc1=O)Nc1cc(Cl)ccc1Cl,-1,·,-6,·,·
CCOc1ccc(/C=N/NC(=O)c2cc3c(OC)cc(OC)c(OC)c3[nH]2)cc1,7,·,-5,·,·
COC(=O)CS(=O)(=O)c1cc(Br)cc2c1N(C(C)=O)CC2,2,2,1,2,93*
OCC1OC(n2nc3ccccc3n2)C(O)C(O)C1O (centres undefined),-12,-1,-12,14,28*
O=C(C[n+]1cc(-c2ccccc2)n2c1CCCCC2)c1ccc(Cl)cc1,1,53*,-3,2,56*
CC(C)c1ccc(NC(=O)C(c2ccc3c(c2)OCO3)N2CCN(C(=O)c3ccco3)CC2)cc1 (centres undefined),1,0,6,-14,8
C=CCn1c(Cc2cccs2)nnc1SCC(=O)Nc1ccc(C(=O)OCC)cc1,-1,0,-13,47*,0
Cc1c(Cl)ccc(S(=O)(=O)N2CCN=C2c2ccccc2)c1Cl,4,-3,-5,4,0

# Assay outcomes (PubChem)
